# In article PMC5540273 (PLoS ONE, 2017):
# How the values were obtained:
# Conditions in all cases: concentration: 1 μM, replicates: in singlicate; n = 1
# [1] = test system: MET
# [2] = test system: T1, MINK
# T1 construct: gene MINK1
# [3] = test system: MKK7
# [4] = test system: MKNK1
# [5] = test system: MKNK2
# [6] = test system: T2, MLCK
# T2 construct: gene MYLK3
# [7] = test system: T3, MLK1
# T3 construct: gene MAP3K9
# [8] = test system: MLK2
# [9] = test system: MLK3
# [10] = test system: MRCKA
# 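Further: KINOMEscan kinase panel screen.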
SMILES,%Inh [1] [%],%Inh [2] [%],%Inh [3] [%],%Inh [4] [%],%Inh [5] [%],%Inh [6] [%],%Inh [7] [%],%Inh [8] [%],%Inh [9] [%],%Inh [10] [%]
O=C(Nc1n[nH]c2cc(-c3ccccc3F)ccc12)C1CC1 [SB-733371],0,69,10,0,18,29,0,5,0,0
CN1C(=O)C(Nc2cc(Cl)c(O)c(Cl)c2)=C(c2ccc(Cl)cc2)C1=O [SB-404321],0,0,0,38,19,0,0,0,0,5
COc1ccc(CNC(=O)NC2CCN(c3ccnc(Nc4ccc(F)cc4)n3)C2)cc1 (stereo not drawn) [GSK1379706],0,80,10,0,0,8,0,0,17,16
C[C@@H]1CC[C@H](C(=O)NC2CCCCC2)CN1c1cc(-c2ccc3c(N)n[nH]c3c2)nc(N)n1 [GSK2291363],0,12,0,12,18,0,4,0,32,15
O=C(Nc1ccc2c(c1)OCO2)NC1CCN(c2ccnc(NCc3ccc(F)cc3)n2)CC1 [GSK1379859],0,0,0,0,0,0,0,0,0,0
Cl.c1ccc(Cn2cnc3cc(Nc4ncnc5ccccc45)ccc32)cc1 [GW272142],33,0,17,0,6,0,0,0,11,16
COC(=O)c1c(-c2ccccc2)c2cc(C)ccc2c(=O)n1Cc1ccccc1,0,0,0,0,0,0,0,0,0,0
FC(F)(F)c1ccc(-c2ncn(CCCN3CCOCC3)c2-c2ccncc2)cc1 [SB-217780],4,0,0,16,58,0,0,2,5,0
O=c1cc(N2CCOCC2)nc2n(Cc3ccc(F)c(Cl)c3)ccn12 [GSK2297099],0,0,0,5,1,7,0,0,0,0
Nc1ncnc2c1ncn2-c1ccc(Cl)cc1 [AH2635],0,0,0,26,24,0,0,18,15,0
COc1cc(Nc2nccc(N3CCC(NC(=O)C4COc5ccccc5O4)C3)n2)cc(OC)c1OC (stereo not drawn) [GSK1379761],19,0,0,0,31,12,63,4,44,0
Cc1nnc(-c2ccc3ncn(-c4ccc(S(C)=O)cc4)c3c2)o1 (stereo not drawn),0,14,12,0,20,11,0,0,0,0
COc1cc2ncn(-c3cc(OCc4ccncc4)c(C(N)=O)s3)c2cc1OC [GSK336313],0,15,19,5,2,0,0,0,19,0
CCS(=O)c1ccc(-c2coc3ccc(-c4nnc(C)o4)cc23)cc1 (stereo not drawn),0,15,23,17,1,0,0,7,15,0
Cc1ccc(-c2ccc3c(ccc4sc5c(c43)NC[C@@H](C)N=C5N(C)C)n2)cn1,0,0,0,0,0,0,0,0,0,0
COc1cc(Nc2nccc(N3CCC(NC(=O)C(C)c4ccc(Cl)cc4)C3)n2)cc(OC)c1OC (stereo not drawn) [GSK1379757],0,0,15,0,16,0,22,0,28,15
COc1ccc(-c2coc3ccc(-c4nnc(SCc5cccc(C#N)c5)o4)cc23)cc1,0,9,17,20,2,2,0,18,11,0
Cc1c(Cn2c(C)nn3c(=O)cc(N4CCO[C@H](C)C4)nc23)cccc1C(F)(F)F [GSK2373690],0,0,0,3,9,9,0,14,3,0
COc1cc2ncn(-c3cc(OCc4ccncc4Br)c(C(N)=O)s3)c2cc1OC [GW854278],0,44,0,15,8,0,2,17,9,0
CCC(=O)c1c(-c2ccccc2)c2cc(Cl)ccc2c(=O)n1Cc1cc(S(C)(=O)=O)n(CC(N)=O)n1,0,14,0,0,0,0,0,10,1,0
CCC(=O)c1c(-c2ccccc2)c2cc(Cl)ccc2c(=O)n1Cc1cc(S(C)(=O)=O)n(CCC(C)(C)O)n1,0,0,0,0,0,7,3,0,24,0
COc1ccc(Nc2nccc(N3CCC(NS(=O)(=O)c4ccc(NC(C)=O)cc4)C3)n2)cc1 (stereo not drawn) [GSK1379729],10,3,19,22,0,0,0,48,18,10
Cc1ccc(Oc2ccc(Nc3ncnc4cc[nH]c34)cc2C)cn1,4,10,0,34,41,0,5,19,1,0

SMILES,%Inh [1] [%],%Inh [2] [%],%Inh [3] [%],%Inh [4] [%],%Inh [5] [%],%Inh [6] [%],%Inh [7] [%],%Inh [8] [%],%Inh [9] [%],%Inh [10] [%]
COC(=O)c1c(-c2ccccc2)c2cc(Br)ccc2c(=O)n1Cc1ccc(S(C)(=O)=O)cc1,2,10,19,8,0,3,1,0,0,0
Nc1n[nH]c2ncc(-c3ccccc3)cc12 [SB-517081],0,11,0,53,88,0,17,0,0,3
CCn1c(-c2nonc2N)nc2ccccc21 [SB-693162/GW549034],14,36,0,0,59,2,0,10,0,0
Cl.NS(=O)(=O)c1cccc(Nc2cc(-c3ccc(F)cc3)n[nH]2)c1 [GW824645],0,57,19,8,0,29,0,4,0,0
COc1cc2ncn(-c3cc(OCCCc4ccccc4)c(C(N)=O)s3)c2cc1OC [GSK205189],5,3,0,3,0,0,3,19,8,0
Cc1cccc(-c2cc(-c3c[nH]nc3-c3ccccn3)ccn2)c1 [GW679395],0,38,3,0,2,0,0,0,0,9
OCCCNc1nccc(-c2c(-c3cccc(C(F)(F)F)c3)nn3cc(C(F)(F)F)ccc23)n1 [GW630813],0,0,15,0,0,0,0,0,0,0
COc1cccc(C2=C(N(C)c3ccccc3)C(=O)NC2=O)c1 [SB-334865],0,11,0,3,0,0,0,0,12,0
CCCNC(=O)Nc1ccc(Oc2ncnc3ccn(C)c23)cc1,8,1,0,23,0,0,6,6,0,3
O=C(Nc1n[nH]c2nc(-c3ccccc3)c(Br)cc12)C1CC1 [SB-708998],0,6,0,7,1,21,0,18,22,0
Nc1n[nH]c2nnc(-c3ccccc3)c(-c3ccccc3)c12 [GW554060],0,0,7,11,49,0,0,0,8,4
COc1cc(Nc2ccnc3ccc(C(F)(F)F)cc23)cc(OC)c1OC [GW577382],0,17,0,29,9,0,3,31,23,22
CCCC(=O)Nc1n[nH]c2ncc(-c3cccc4ccccc34)cc12 [SB-642057],0,21,0,10,7,0,0,0,0,9
Fc1cccc(CSc2nnc(-c3ccc4c(c3)CCO4)o2)c1,10,5,6,3,4,7,0,0,0,0
O=C(Nc1n[nH]c2nc(-c3ccccc3)c(Cl)cc12)C1CC1 [SB-734909],0,28,0,17,8,26,0,0,0,0
COc1cc2ncn(-c3cc(OCc4ccc(S(C)(=O)=O)cc4)c(C(N)=O)s3)c2cc1OC [GW869979],9,38,6,0,12,0,4,0,0,0
Cc1ccccc1COc1cc(-n2cnc3cc(Cl)ccc32)sc1C(N)=O [GW813349],24,35,0,2,0,0,11,9,0,29
Cc1cc(Nc2nc(-c3cccc(C)n3)nc3ccccc23)ccn1 [GW872411],32,1,0,1,0,0,0,28,0,0
Nc1nc(N)c2nc(-c3ccccc3)[nH]c2n1 [SKF-12778],0,0,29,0,1,0,40,66,40,15
Cc1cccc(-c2nc(Nc3ccc4c(cnn4C)c3)c3ccccc3n2)n1 [GW876731],3,16,10,100,9,28,12,16,0,17
COc1ccc(-c2cc3c(C)nc(N)nc3n([C@H]3CC[C@H](OCCO)CC3)c2=O)cn1,0,1,0,0,0,17,0,0,3,0
COc1cc(OC)cc(-c2cc3cnc(N)nc3nc2NC(=O)NC(C)(C)C)c1,0,9,0,0,0,0,0,0,0,0
Cc1nn2c(=O)cc(N3CCOCC3)nc2n1Cc1cccc(Cl)c1Cl [GSK2342769],1,0,0,0,4,7,0,0,0,10

SMILES,%Inh [1] [%],%Inh [2] [%],%Inh [3] [%],%Inh [4] [%],%Inh [5] [%],%Inh [6] [%],%Inh [7] [%],%Inh [8] [%],%Inh [9] [%],%Inh [10] [%]
CCc1nc(-c2cccc(C)c2)c(-c2ccncc2)s1,4,50,0,0,16,6,0,0,17,0
CN(C)c1cc(-c2ccc3c(N)n[nH]c3c2)nc(N)n1 [GSK2219329],0,0,0,0,9,0,3,0,3,0
Nc1nc(-c2ccccc2F)c(-c2ccnc3ccccc23)s1 [GW560459],0,81,15,12,0,0,0,0,5,15
CCn1c(-c2ccoc2)nc2cnccc21 [SB-733887],0,0,33,13,17,0,0,0,3,1
Nc1ncnc2c1ncn2-c1cccc(F)c1 [SKF-97560],18,9,29,0,32,18,5,30,10,0
CN1C(=O)C(Nc2ccccc2)=C(c2ccccc2)C1=O [SB-300079],0,17,20,0,0,9,0,34,0,6
CCS(=O)(=O)c1ccc(OC)c(Nc2ncc(-c3ccc(F)cc3)o2)c1.Cl [GW591947],0,0,0,0,0,0,0,0,6,10
CCC(=O)c1c(-c2ccccc2)c2cc(Cl)ccc2c(=O)n1Cc1ccc(C(=O)O)cc1,0,0,0,0,0,0,0,0,0,0
Nc1nccc2scc(-c3ccc4c(c3)CCN4C(=O)Cc3ccccc3)c12 [GSK2576924],0,7,9,3,2,3,0,0,5,11
Cc1nnc(-c2ccc(C)c(-c3ccc(C(=O)O)cc3)c2)o1 [GW608005],0,0,13,0,0,0,0,0,0,0
COc1cccc(C2=C(Nc3cccc(C(=O)O)c3)C(=O)NC2=O)c1 [SB-390770],0,7,15,2,0,0,0,47,45,17
COc1ccc(-n2cnc3c(N)ncnc32)cc1 [SKF-97236],0,9,15,9,33,11,0,37,20,0
CCc1ccc(-c2ccc3c(c2)-c2nn(C)cc2S(=O)(=O)N3C)cc1,0,41,16,37,0,28,1,29,11,0
O=C1NC(=O)C(c2ccccc2)=C1Nc1cccc(O)c1 [SB-390534],0,22,0,0,21,0,0,0,6,0
Cc1nc(N(C)[C@H]2CN(C(=O)CC#N)CC[C@H]2C)c2cc[nH]c2n1,0,0,0,0,0,0,0,11,0,0
COc1cc2nccc(Nc3cccc(Oc4ccccc4)c3)c2cc1OC.Cl [GW284543],0,0,0,0,0,4,0,0,11,4
COc1cc2nccc(Nc3ccc(OCc4ccc(NC(C)=O)cc4)cc3)c2cc1OC.Cl [GW440135],0,70,27,6,15,0,0,2,14,9
COc1ccc(-c2cc3c(C)nc(N)nc3n([C@H]3CC[C@H](O)CC3)c2=O)cn1,0,0,0,0,0,0,0,0,0,0
O=C(NCCNc1ccnc(Nc2ccc(F)cc2)n1)Nc1ccc2c(c1)OCO2 [GSK1379882],0,4,0,23,5,0,0,0,0,9
CCC(=O)c1c(-c2ccccc2)c2cc(Cl)ccc2c(=O)n1Cc1cc(S(C)(=O)=O)n(CC(F)F)n1,6,0,0,0,0,0,42,0,0,0
COC(=O)c1c(-c2ccccc2)c2cc(Br)ccc2c(=O)n1Cc1ccc(NC(=O)CCC(=O)O)cc1,18,0,0,0,0,0,0,0,0,0
Cn1c(=O)c(F)c(Nc2ccc(I)cc2F)c2c(=O)n(OC[C@H](O)CO)cnc21,12,0,0,4,0,0,19,25,9,20
CC(C)(C)c1ccc(C(=O)Nc2cn3cc(-c4ccccc4)ccc3n2)cc1,0,36,0,0,13,14,0,0,0,0
